Bioassay records as filed in PubChem.
Pf Dd2 inh = Plasmodium falciparum Dd2 growth inhibition; Potency, µM (doses to about 28.9 µM), without a hit: at the highest dose activity, negative = inhibition, usual class: inhibitors; actives 4.3% (n = 120,000); P. falciparum Dd2 growth, SYBR Green, 72 h; active means well fitted inhibition curve with a large enough effect;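 further: plate controls were DMSO vehicle for no effect and reference drug for full effect; nearly all actives have a fitted effect of over 65% in size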
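Readout: SYBR Green fluorescence, 485 nm excitation, 535 nm emission, after ~16 h lysis at 37C. Before that, Dd2-infected red cells (2.5% hematocrit) grew 72 h with compound, 29 uM top final concentration.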
* hit, by the source's call; i = inactive; [ ] = remark or other dose. This excerpt belongs to a sample that is enriched for hits. Potency means the concentration at half of the fitted maximal effect.

SMILES	Pf Dd2 inh
COc1ccccc1N1CCN(c2ncnc3c2c(-c2ccccc2)cn3-c2cccc(Cl)c2)CC1	7%
O=C(NCCOc1ccccc1)C1CN(c2ccc(F)cc2)C(=O)N1 (stereo not drawn)	-7%[44.1 µM]
COC(=O)c1c(NC(=O)c2c(OC)cccc2OC)sc2c1CCCC2	18%
O=C(NCC1CCCO1)N1CC(n2cc(C(=O)N3CCOCC3)nn2)C1 (stereo not drawn)	-1%
O=C(Nc1cccc(C(F)(F)F)c1)Nc1ccc2snnc2c1	1.1µM*
COc1ccc(-c2cc([C@H]3CN4CC[C@H]3C[C@@H]4CNS(=O)(=O)c3ccc(Cl)cc3)n(C)n2)cc1OC	0.63µM*
Cc1cnc(CC2CCCN(S(C)(=O)=O)C2)n1C(C)C (stereo not drawn)	-2%
CCN1CCN(C(=O)C2N(c3ccc(OC)cc3)C(=O)C23CCCCC3)CC1 (stereo not drawn)	-19%
Fc1cccc(CN2CCNc3cc(Nc4ccccc4)ncc3C2)c1	-18%[44.1 µM]
COCC(=O)N[C@H]1C[C@@H](Cc2cc(CN(C)Cc3ccccc3)on2)C1(C)C	8.9µM*
NS(=O)(=O)c1ccc(CCNc2nc3c(-c4cccc(F)c4)nnn3c3ccc(Cl)cc23)cc1	11µM*
CC(C)c1nc2c(c(-c3ccc(O)cc3)n1)CN(CC1CCCCC1)CC2	3.5µM*
Cc1cc(C)c2c(=O)cc(C(=O)NCCc3ccc(S(N)(=O)=O)cc3)oc2c1	42%
Cc1ccc2c(c1)C(=O)OC(C(=O)Nc1ncc(Cc3ccc(C(C)C)cc3)s1)C2 (stereo not drawn)	17%
CCOC(=O)c1nc(Nc2ccc(OC)cc2)c2ccccc2n1	20%
COc1ccc(NC(=O)CN2CCN(CC(=O)Nc3ccccc3F)CC2)c(OC)c1	-1%
CCC(C(=O)NCc1nnc2c(-c3nc(C)no3)cccn12)c1ccccc1 (stereo not drawn)	-24%
COc1ccc(S(=O)(=O)Nc2cc(-c3cn4cccc(C)c4n3)ccc2C)cc1C	20%
CCCS(=O)(=O)c1c(S(=O)(=O)CCC)c2cc(C(C)(C)C)ccn2c1C(=O)c1ccc(OC)c(OC)c1	2.8µM*
COc1ccc(C2Cn3nnc(C(=O)N4CCN(C(=O)Cc5ccccc5Cl)CC4)c3CO2)cc1 (stereo not drawn)	i
COc1ccc(CC(=O)NC2CCCc3c2[nH]c2ccc(F)cc32)cc1OC (stereo not drawn)	-16%
Cc1cc(C)cc(NC(=O)CSc2oc(-c3ccccc3)nc2S(=O)(=O)c2ccccc2)c1	-28%
O=S(=O)(NC[C@H]1C[C@@H]2CCN1C[C@@H]2CN1CCCCC1)c1ccccc1	-5%[44.1 µM]
COc1cccc(NC(=O)[C@@H]2C[C@H](c3ccc(F)cc3)N(Cc3csc(C)n3)C2)c1	-4%[44.1 µM]
CCc1nc2c(c(-c3ccc(Cl)cc3)n1)CN(C(=O)c1ccc(F)cc1)CC2	-4%
SMILES	Pf Dd2 inh
COCCCNC(=O)c1c(C)oc2c1CN(Cc1ccc(F)cc1)CC2	-23%
COc1cc(-c2ccno2)ccc1S(=O)(=O)N1CCN(c2ccccc2)CC1	i
CCOc1ccccc1CNC(=O)c1ccc(-c2nc(CSc3ccc(C)cc3)c(C)o2)cc1	16%
COCCN1CC[C@H]2N(Cc3nc4c(cnn4C)c(=O)[nH]3)CCC[C@]2(C(=O)O)C1	-5%
Cc1nc(-c2ccccc2)cc([C@H]2CN3CC[C@H]2C[C@@H]3CNC(=O)C2CC2)n1	i
CN(C)C(=O)N1CCCC(CCc2ccccc2C(F)(F)F)C1 (stereo not drawn)	-24%
OCc1cccc(-c2ccc3ncc(Nc4ccccc4F)n3n2)c1	-6%[44.1 µM]
O=c1cc(-c2ccncc2)oc2c(-c3cccc4[nH]ccc34)nccc12	10µM*
O=C(C1CCCCC1)N1[C@H]2CC[C@@H]1c1cnc(-c3ccc(F)cc3)nc1C2	i
Cc1cc(-c2ccc(C)c(S(=O)(=O)NCc3ccc(Cl)cc3)c2)on1	i
N[C@@H](Cc1cnc[nH]1)C(=O)N1CCC2(CC1)CN(CCOc1ccccc1)C(=O)O2	i
CCCSC1=NC2(CCN(C(=O)NC3CCCCC3)CC2)N=C1c1ccc(Cl)cc1	7%
COc1ccc(-c2nc3ccccc3s2)cc1NC(C)=O	17%
O=C1COCC2(CN1Cc1cccc(OC(F)(F)F)c1)CN(c1ccccn1)C2	i
O=C([C@@H]1CCCN1C(=O)Cn1ccc2ccccc2c1=O)N1CCOCC1	16%
Cc1ccc(CN2CCC[C@H]2C(=O)N2CCCCCCNC(=O)CC2)o1	i
COc1ccc(NC(=O)CC2C(=O)N(c3ccc(OC)cc3)C(=O)N2C2CCCCC2)cc1 (stereo not drawn)	i
Clc1ccccc1C1Cn2cnc(-c3nc(-c4ccccn4)no3)c2CO1 (stereo not drawn)	6.3µM*
COc1ccc(CN2C[C@@H](CO)[C@H](c3ccccn3)C2)cc1C	i
O=C(CCCc1ccccc1)N1C[C@@H](CO)[C@H](c2ccccn2)C1	0%
CCc1ccc(-n2c(=O)c3cccnc3n2CC(=O)NCc2ccc(F)cc2)cc1	-21%
CC(=O)Nc1ccc(S(=O)(=O)NCC2CCC(C(=O)NCCCOC(C)C)CC2)cc1 (stereo not drawn)	-11%
Cc1nn(-c2ccc(C(C)C)cc2)c(C)c1[C@@H]1C=C[C@@H](NC(=O)COCC(=O)O)C1	i
COc1ccc(-c2ccc3ncc(Nc4ccc5c(c4)OCCO5)n3n2)cc1OC	i
CCNC(=O)NC[C@H]1C[C@@H]2CCN1C[C@@H]2c1cc(-c2ccccc2)nc(C)n1	-9%[44.1 µM]
O=C1CCN(C(=O)C2(c3ccccc3)CC2)CCCC(C(=O)NCc2ccccc2)CCN1 (stereo not drawn)	0.4µM*
